HT1080 IDH1KD tx: kills HT-1080 cells with IDH1 knockdown. HT-1080 IDH1 knockdown viability, ATP luminescence, 48 h. Potency, µM (titrated, usually from 46.1 µM), most hits filed as cytotoxic. 360,000 tested, 2% active. AID 686971
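Using the IDH1-knockdown HT-1080 line run in the same batch and compound series as the NT line, viability after 48 h at 37 °C was determined by CellTiter-Glo luminescence and expressed as % activity.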
IL-1B inflam inh: inflammasome signaling inhibition, IL-1 beta readout; THP-1 LPS/ATP IL-1B secretion, AlphaLISA, 16 h; stronger effect = lower value; activity change, % at 57.5 µM; 360,000 tested, 4.7% active; AID 743279; in the data active = activity change below about -50%; inconclusive = mostly about -30% to -49%
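THP-1 cells pretreated 1 hr with compounds (up to 57.5 uM final), then stimulated with LPS (250 ng/mL final) plus ATP (1.25 mM final); secreted IL-1B measured by AlphaLISA after 16 hr, decreased signal indicating inhibition.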
TDP1 cell noCPT: qHTS for Inhibitors of human tyrosyl-DNA phosphodiesterase 1 (TDP1): qHTS in cells in absence of CPT. Potency, µM (doses to about 46.2 µM), most hits filed as inhibitors. DT40 Tdp1-/- hTDP1 cells, no CPT, ATP luminescence, 48 h. 420,000 tested, 15% active; also: nearly all actives have a fitted effect of over 55% in size
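Chicken DT40 Tdp1-/- cells stably complemented with human TDP1 were seeded at 400 cells/well with DMSO in place of 20 nM camptothecin. After compound pinning, cells grew at least 48 hr at 37 °C; viability read by CellTiter-Glo luminescence.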
DT40 TDP1 CPT: DT40-hTDP1 cell growth loss with CPT; chicken DT40 Tdp1-/-;hTDP1 cells + 20 nM CPT, ATP luminescence, 48 h; Potency, µM (highest dose often 46.2 µM), hits mostly inhibitors; 420,000 tested, 12% active; AID 686979; also: nearly all actives have a fitted effect of over 55% in size
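Chicken DT40 Tdp1-/- cells complemented with human TDP1, 400 cells/well, exposed to compounds plus 20 nM camptothecin for at least 48 h at 37 C; viability read as ATP content by CellTiter-Glo luminescence.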
HT1080NT lethal: kills 2HG-producing HT-1080-NT fibrosarcoma cells. AID 686970. Potency, µM (highest dose often 46.1 µM), hits mostly cytotoxic. HT-1080-NT fibrosarcoma viability, CellTiter-Glo ATP luminescence, 48 h. 360,000 tested, 1.6% active;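 also: NT is the 2HG producing partner of a matched IDH1 knockdown line; nearly all actives have a fitted effect of over 55% in size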
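Toxicity toward the 2HG-producing NT line was scored as %Activity, normalised to DMSO and no-cell wells, from CellTiter-Glo luminescence after 48 hours' treatment.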
Each line names hits and unclear results; the compound was inactive in the other large screens. Rows were chosen to be rich in hits. Some 19% of all compounds tested hit in one or more screens of this group. Unless noted, calls follow the shape of the dose curve; as a rule, active = well fitted curve in the direction sought with a large enough effect; inconclusive = small, poorly fitted or top-dose-only effect, or another doubt; inactive = no such curve, though single readings can be large; an effect the other way counts as inactive or inconclusive.

CCc1ccc2c(c1)C(c1ccc([N+](=O)[O-])cc1)=NNC(c1ccc(C)cc1)=N2	TDP1 cell noCPT inconclusive
Cc1nc(N2CCC(C)CC2)c2c(C)c(C(=O)Nc3cccc(C(F)(F)F)c3)sc2n1	HT1080 IDH1KD tx inconclusive, TDP1 cell noCPT inconclusive, DT40 TDP1 CPT inconclusive, HT1080NT lethal inconclusive
CC(=O)CC1OC(=O)C(Br)=C1NCc1ccccc1 (stereo not given)	HT1080 IDH1KD tx 0.89µM, IL-1B inflam inh -100, TDP1 cell noCPT 1.5µM, DT40 TDP1 CPT 0.92µM, HT1080NT lethal 3.5µM
O=C(COC(=O)Cc1c(F)cccc1Cl)Nc1nnc(-c2ccccc2)o1	none
Clc1ccc(Cn2nc(-c3ccccc3)nc2-c2ccccc2)cc1	TDP1 cell noCPT inconclusive
Cn1c(/C(C#N)=C(\O)c2ccccc2Cl)nc2ccccc21	none
CCn1cc(C(=O)Nc2ccc(C(C)C)cc2)c2cc(OC)c(OC)cc2c1=O	TDP1 cell noCPT 16µM, DT40 TDP1 CPT inconclusive (no result: HT1080 IDH1KD tx, IL-1B inflam inh, HT1080NT lethal)
O=C(Nc1csc([N+](=O)[O-])c1)Nc1ccccc1Cl	HT1080 IDH1KD tx inconclusive, IL-1B inflam inh -98, TDP1 cell noCPT 23µM, DT40 TDP1 CPT 21µM, HT1080NT lethal inconclusive
CCOc1ccc(Cl)cc1C1=CC(=O)C[C@H](c2ccc(OC)cc2)C1	HT1080 IDH1KD tx 4.1µM, TDP1 cell noCPT 4.1µM, DT40 TDP1 CPT 2.9µM, HT1080NT lethal 2.1µM
Cc1ccc(C(=O)Nc2ccc(S(=O)(=O)NCc3ccco3)cc2)cc1	HT1080 IDH1KD tx inconclusive, TDP1 cell noCPT inconclusive, DT40 TDP1 CPT inconclusive, HT1080NT lethal inconclusive
CCOc1ccccc1OCCCC(=O)Nc1sccc1C(N)=O	TDP1 cell noCPT 16µM, DT40 TDP1 CPT inconclusive
Cc1ccc(CS(=O)Cc2ccc(C(=O)N3CCN(c4ccccc4)CC3)o2)cc1 (stereo not given)	TDP1 cell noCPT inconclusive, DT40 TDP1 CPT 21µM
C=C1CCN(c2ccc(C(=O)NCc3ccc(OC)cc3)cc2[N+](=O)[O-])CC1	IL-1B inflam inh -75, TDP1 cell noCPT inconclusive, DT40 TDP1 CPT 21µM
CCO[C@@H]1OC(C(=O)N2CCN(Cc3ccc4c(c3)OCO4)CC2)=C[C@H](c2coc3ccccc3c2=O)[C@H]1CCCO	TDP1 cell noCPT 18µM, DT40 TDP1 CPT 16µM
Cn1c(CCNC(=O)c2ccco2)nc2cc(NS(=O)(=O)c3ccccc3)ccc21	TDP1 cell noCPT inconclusive, DT40 TDP1 CPT 21µM
O=C1C=C(NCc2ccc(Cl)c(Cl)c2)C2(CCCCC2)O1	TDP1 cell noCPT 16.4µM, DT40 TDP1 CPT inconclusive
COc1ccc(-c2nnc3c4ccccc4c(-c4ccccc4)nn23)cc1	none (no result: HT1080 IDH1KD tx, IL-1B inflam inh, HT1080NT lethal)
CS(=O)(=O)N1N=C(c2ccccc2)CC1c1ccc2nccnc2c1 (stereo not given)	TDP1 cell noCPT 26µM, DT40 TDP1 CPT inconclusive
COc1cccc(N2CCN(C(=O)c3ccc(CS(=O)c4cccc(Cl)c4)o3)CC2)c1 (stereo not given)	TDP1 cell noCPT 0.52µM, DT40 TDP1 CPT 0.52µM (no result: HT1080 IDH1KD tx, IL-1B inflam inh, HT1080NT lethal)
CC1(C(=O)NCc2ccco2)Cc2c(-c3cccc(C(F)(F)F)c3)ccnc2O1 (stereo not given)	HT1080 IDH1KD tx inconclusive, TDP1 cell noCPT 2.9µM, DT40 TDP1 CPT 2.6µM, HT1080NT lethal inconclusive
COc1ccc2nc3n(c(=O)c2c1)-c1ccc(Cl)cc1C(=O)NC3Cc1ccc(O)cc1 (stereo not given)	none

Compound activity deposited in PubChem BioAssay by National Center for Advancing Translational Sciences (NCATS).
